Rows were chosen to be rich in hits. Some 27% of all compounds tested hit in one or more screens of this group.
sEH inhibitor – soluble epoxide hydrolase inhibitors, primary screen, biochemical, human sEH | recombinant human sEH enzymatic activity assay | inhibition, % at 2 µM | 91,000 compounds, 0.34% hits; in the data active = inhibition above about 80%
Target sequence (P34913 whole entry, looked up): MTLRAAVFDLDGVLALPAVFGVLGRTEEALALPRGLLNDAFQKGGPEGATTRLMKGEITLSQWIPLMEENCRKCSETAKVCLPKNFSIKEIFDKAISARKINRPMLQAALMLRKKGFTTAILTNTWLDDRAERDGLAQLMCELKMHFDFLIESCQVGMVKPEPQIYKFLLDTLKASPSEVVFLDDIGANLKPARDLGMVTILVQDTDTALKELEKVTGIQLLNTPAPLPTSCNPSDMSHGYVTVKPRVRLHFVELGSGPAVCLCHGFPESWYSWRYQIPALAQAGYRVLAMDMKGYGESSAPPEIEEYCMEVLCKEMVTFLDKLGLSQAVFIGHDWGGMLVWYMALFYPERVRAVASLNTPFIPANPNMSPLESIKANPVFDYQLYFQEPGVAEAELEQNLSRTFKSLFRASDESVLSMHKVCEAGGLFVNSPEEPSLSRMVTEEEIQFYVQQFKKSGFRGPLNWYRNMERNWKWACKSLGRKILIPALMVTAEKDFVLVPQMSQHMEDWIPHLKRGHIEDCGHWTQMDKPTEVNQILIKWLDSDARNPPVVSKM
CYP2C9 inh – blockers of cytochrome P450 2C9 activity – biochemical, luminescence, ADME assay, primary screen | CYP2C9 Supersomes, luciferin-H conversion | inhibition, % at 5 µM | 96,000 compounds, 20% hits | AID 777, 2007;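 active = blocking of liver enzyme CYP2C9 beyond about 50% at 5 µM, limit read from the data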
CYP2C9 act – human CYP2C9 activators, primary screen, biochemical, luminescence | 96,000 compounds, 1.4% hits | activation factor at 5 µM | recombinant CYP2C9, luciferin-H conversion; stronger effect = higher value; factor 1 = untreated enzyme, 0 = blocked | AID 1024, 2008;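 active = activation factor of 2 or more for CYP2C9 at a 5 µM dose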;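 note: 0 = sulfaphenazole-blocked wells and 1 = vehicle-only wells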
CYP2C19 inhib – blockers of cytochrome P450 2C19 activity – biochemical, luminescence, ADME assay, primary screen | 96,000 compounds, 21% hits | inhibition, % at 5 µM | P33261 | CYP2C19 Supersomes, luciferin-H EGE luminescence, 30 min;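 active = CYP2C19 inhibition above a set limit at 5 µM in the primary screen, cut at about 50% in these data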;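 note: plate controls were negative control wells for no effect and 2.5 mM tranylcypromine positive control for full effect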
sEH act – soluble epoxide hydrolase activators, primary screen, biochemical, human sEH. purified human sEH enzymatic activity, activator screen. activation, % at 2 µM. 91,000 compounds, 0.04% hits. AID 717, 2007; in the data active = activation above about 37%
CYP2C19 act – human CYP2C19 activators, primary screen, biochemical, luminescence; Cytochrome P450 2C19 (Homo sapiens), P33261; recombinant CYP2C19, luciferin-H EGE luminescence; stronger effect = higher value; 0 = fully inhibited enzyme, 1 = untreated enzyme; activation factor at 5 µM; 96,000 tested, under 10 active; AID 1025, 2008;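 active = activation factor of at least 2 at 5 µM in the primary screen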;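 note: 0 = wells with 2.5 mM tranylcypromine and 1 = vehicle-only wells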
* marks the source's active call; other numbers are inactive results; nt = no result shown.

SMILES	sEH inhibitor	CYP2C9 inh	CYP2C9 act	CYP2C19 inhib	sEH act	CYP2C19 act
CCN(CC(=O)N1CCc2ccccc2C1)S(=O)(=O)c1ccc2ccccc2c1	5	-143	2.4*	39	-6	0.6
CCOCCn1c(N2CCN(c3ccc(OC)cc3)CC2)nc2c1c(=O)[nH]c(=O)n2C	-7	24	0.8	12	5	0.9
O=C1C=C(NCc2ccccc2)C2(CCCCC2)O1	-12	12	0.9	70*	10	0.3
O=c1/c(=C\c2ccc(O)cc2)sc2n1C(c1ccccc1)C(c1ccccc1)=NN=2 (stereo not given)	-8	56*	0.4	24	11	0.8
CCOc1ccc(N2CC(C(=O)Oc3ccccc3)CC2=O)cc1 (stereo not given)	6	nt	nt	nt	-4	nt
CCOc1ccc(S(=O)(=O)Nc2ccccc2SC)cc1	-8	-90	1.9	67*	10	0.3
Cc1ccc2cc(CN(Cc3ccco3)C(=O)c3cccs3)c(=O)[nH]c2c1	-2	31	0.7	36	6	0.6
Cn1c(=O)c2[nH]c(N3CCOCC3)nc2n(-c2ccccc2)c1=O	nt	0	1	2	nt	1
COc1ccc(-c2nc(CNS(=O)(=O)c3cc(OC)ccc3OC)cs2)cc1	nt	72*	0.3	70*	nt	0.3
O=C(Cc1ccccc1)Nc1c(C(=O)N2CCOCC2)cnn1-c1ccccc1	-1	-6	1.1	-6	1	1.1
COc1cc(NC(=O)CS(=O)(=O)c2ccccc2)cc(OC)c1OC	13	31	0.7	66*	-9	0.3
NNC(=O)C1=NOC(CNc2ncc(C(F)(F)F)cc2Cl)C1 (stereo not given)	4	17	0.8	35	-7	0.6
CCc1ccc(OC)c(S(=O)(=O)NCCOc2ccccc2)c1	1	15	0.8	75*	2	0.2
O=C(Cn1nc(C(=O)O)c2ccccc2c1=O)NCCC1=CCCCC1	nt	23	0.8	58*	nt	0.4
CCOCCCNC(=O)C1CCN(S(=O)(=O)N(CC(C)C)CC(C)C)CC1	nt	30	0.7	23	nt	0.8
CCC(=O)Nc1nnc(Sc2ccc(N(C)C)cc2)s1	-1	-38	1.4	96*	0	0
COCCCn1c(-c2ccco2)nc2ccccc2c1=O	-4	24	0.8	20	3	0.8
Cc1ccc(OCc2ccoc2C(=O)O)cc1C	-2	-14	1.1	-2	2	1
CN(c1ccccc1)c1nc(N2CCCC2)nc(-n2ccnc2)n1	5	39	0.6	40	-4	0.6
Cc1cc(=O)[nH]c(-c2ccccc2)n1	3	5	0.9	2	0	1
Cn1c(=O)c2c(SCC(=O)N3CCOCC3)nc(CC(C)(C)C)nc2n(C)c1=O	9	nt	nt	nt	-12	nt
Cn1c(SCC(=O)Nc2ccccc2F)nnc1-c1cc2ccccc2o1	-2	17	0.8	16	5	0.8
O=C(NN1c2ccccc2CCc2ccccc21)c1ccccc1Br	5	20	0.8	26	-4	0.7
Cc1cc(NC(=O)c2ccccc2)ncc1NC(=O)c1ccco1	nt	56*	0.4	95*	nt	0.1
COC(=O)c1c(C)[nH]c(C(=O)C(C)Sc2nnc(-c3cc(OC)c(OC)c(OC)c3)o2)c1C (stereo not given)	-13	72*	0.3	40	13	0.6
SMILES	sEH inhibitor	CYP2C9 inh	CYP2C9 act	CYP2C19 inhib	sEH act	CYP2C19 act
CCCCN(C)CCNC(=O)Cn1ncc2c(=O)oc3ccc(C)cc3c21	nt	-2	1	-4	nt	1
Cc1ccc(NC(=O)N2CCC(c3nc4c(nnn4Cc4cccc(Cl)c4)c(=O)[nH]3)CC2)cc1	19	100*	0	94*	-16	0.1
COc1ccc(C)cc1NS(=O)(=O)c1ccc(Br)s1	4	30	0.7	98*	-2	0
CCOc1cc(N2C(=O)CC3CS(=O)(=O)CC32)c(OCC)cc1NC(=O)c1ccccc1 (stereo not given)	nt	-5	1	-10	nt	1.1
CCOC(=O)c1nn(-c2ccc(Br)cc2)cc1C(=O)c1cccc2ccccc12	-3	-20	1.2	28	4	0.7
Cc1ccc(C(=O)Nc2ccon2)cc1S(=O)(=O)N1CCCC1	5	4	1	58*	-4	0.4
CCOC(=O)CSc1nc(C)c2ccc(C)cc2n1	-8	nt	nt	nt	12	nt
N#Cc1c(NC(=O)CN2CCN(C(=O)c3ccco3)CC2)sc2c1CCCCC2	nt	22	0.8	26	nt	0.7
CCc1cc2c(=O)n(Cc3ccco3)c(SCc3c(C)noc3C)nc2s1	nt	90*	0.1	51*	nt	0.5
CCCCCCOc1ccc(-c2ccc(C#N)cn2)cc1	-14	39	0.6	33	18	0.7
COc1ccccc1NC(=O)CNC(=O)c1ccc(F)cc1	3	1	1	20	2	0.8
Cc1ccc(S(=O)(=O)N(C)c2ccccc2)cc1	9	-65	1.6	94*	-8	0.1
Cc1ccc(S(=O)(=O)NCc2nnc(SCC(=O)Nc3cccc(C)c3C)n2C)cc1	7	25	0.8	-16	-9	1.2
C=CCn1c(=O)n(CCOC)c(=O)c2sc3ccccc3c21	7	11	0.9	11	-8	0.9
CCOC(=O)C1CCN(C(=O)COc2ccc(N(C)S(=O)(=O)c3cccs3)cc2)CC1	-16	90*	0.1	62*	15	0.4
COc1cccc(C2c3c(oc4cc(C)c(C)cc4c3=O)C(=O)N2CCCN(C)C)c1 (stereo not given)	0	35	0.7	8	-1	0.9
COc1cccc(C2CC(c3ccccc3Cl)Nc3nc(N)nn32)c1 (stereo not given)	2	nt	nt	nt	-1	nt
O=C(Nc1cccc(NC(=O)c2ccc(-c3ccc(Br)cc3)o2)c1)c1ccco1	-8	nt	nt	nt	8	nt
Cc1cccc(C)c1NC(=O)CSc1nnc(-c2ccoc2C)n1CCc1ccccc1	6	68*	0.3	70*	-5	0.3
O=S(=O)(c1ccc(Oc2ccccc2)cc1)N1CCOCC1	-3	57*	0.4	42	5	0.6
C=CCNC(=O)C1CCN(c2c([N+](=O)[O-])cc(C(F)(F)F)cc2[N+](=O)[O-])CC1	38	22	0.8	14	-37	0.9
CC(=O)Nc1ccc(S(=O)(=O)N(C)c2ccccc2)cc1	nt	16	0.8	31	nt	0.7
O=C(NCc1cccs1)C1CCCN1S(=O)(=O)c1ccccc1F (stereo not given)	8	33	0.7	53*	-8	0.5
Cc1nc(N)c(C#N)c(-c2ccccc2)c1C	-14	22	0.8	17	14	0.8
O=C(c1nnc(-c2ccncc2)o1)c1ccccc1Cl	-21	38	0.6	84*	22	0.2
